The sample as a whole holds a higher share of hits than the screen did.
CBX7 inh: CBX7 chromodomain binding inhibitors, primary screen, biochemical, AlphaScreen | Chromobox protein homolog 7 (Homo sapiens), O95931 | AlphaScreen His6-CBX7 / biotin-H3K27me3 peptide binding; stronger effect = lower value | normalised signal (fraction of DMSO) (no concentration beside the values) | 66,000 compounds, 1.1% hits | AID 1224903, 2016; in the data active = normalised signal below about 0.5
Target sequence (O95931 whole entry, looked up): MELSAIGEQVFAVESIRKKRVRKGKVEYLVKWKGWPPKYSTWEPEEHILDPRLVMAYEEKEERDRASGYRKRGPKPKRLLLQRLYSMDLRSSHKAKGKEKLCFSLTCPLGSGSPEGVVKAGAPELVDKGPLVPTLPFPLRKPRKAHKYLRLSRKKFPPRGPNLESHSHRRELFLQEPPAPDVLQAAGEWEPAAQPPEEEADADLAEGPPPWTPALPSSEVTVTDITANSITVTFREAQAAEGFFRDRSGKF
Starred values were filed as active, the others as inactive.

SMILES	CBX7 inh
Cc1cc(N2CCN(c3ccccc3F)CC2)n2nc(C)nc2n1	0.95
O=C1C2=C(Nc3ccccc3SC2c2ccc3c(c2)OCO3)c2ccccc21 (configuration not stated)	0.35*
COc1ccc(C2Sc3ccccc3NC3=C2C(=O)c2ccccc23)cc1OC (configuration not stated)	0.4*
COc1cc(C(=O)Nc2nc(-c3ccccn3)cs2)cc(OC)c1OC	0*
Cc1ccn2c(NC(=O)c3ccc(F)cc3)c(-c3ccccc3)nc2c1	1.2
Cc1cccc(CCNC(=O)CC2Sc3ccccc3NC2=O)c1 (configuration not stated)	0.98
COc1ccc(S(=O)(=O)Nc2cccc(C)c2C)c2cccnc12	1
CCCCOc1ccc(-c2nc3c(C(=O)OC)c[nH]n3c2NC2CCCCC2)cc1	0.19*
O=C(Nc1cccc(Cl)c1)C1CCC(CNS(=O)(=O)c2cccc3cccnc23)CC1 (configuration not stated)	1
CCCCn1cnc2cc(NCc3ccccc3OCC)ccc21	0.19*
Cc1ccc2c(c1)c(=O)c(C(=O)c1ccccc1)cn2Cc1ccccc1	0.62
COc1ccc(CCNC(=O)c2c[nH]n3c(=O)c(Cc4ccccc4F)c(C)nc23)cc1OC	0.97
C=CCc1cc(C)ccc1OCC(O)CN1CCN(c2ccccc2)CC1 (configuration not stated)	0.38*
Cc1cccc2nc(-c3ccc(N(C)C)cc3)c(Nc3ccc4c(c3)OCO4)n12	0.84
NC(=O)c1oc2ccccc2c1NC(=O)c1ccc(S(=O)(=O)N2CCCCC2)cc1	1
O=C(Cn1nc(-c2ccccc2)ccc1=O)NCc1ccc2c(c1)OCO2	1.1
COC(=O)c1ccc2c(=O)n(Cc3ccc4c(c3)OCO4)c(SCc3cccnc3)nc2c1	1
COc1ccccc1CNc1ccc2c(c1)nc(C)n2C	1
COc1ccc(NCC(O)Cn2c3ccccc3c3ccccc32)cc1 (configuration not stated)	0.45*
COc1cccc(NC(=O)c2cnc3sccn3c2=O)c1	1.1
O=C(CN1CCN(c2ccccc2)CC1)Nc1c2c(nc3c1CCC3)CCCC2	0.98
CCN(Cc1ccccc1)S(=O)(=O)c1ccc(C(=O)Nc2nnc(C)o2)cc1	0.0031*
CCc1nnc(NC(=O)c2ccc(S(=O)(=O)N3CCCCC3)cc2)o1	0.1*
CCN(CC)C(=O)Cn1cnc2sc(C(=O)N3CCCCC3)c(C)c2c1=O	1
CCC1CCCCN1C(=O)CSc1nnc(-c2cccc(Cl)c2)o1 (configuration not stated)	1.2
SMILES	CBX7 inh
COc1ccc(N2C(=O)CC(Cc3ccc(Cl)cc3)C2=O)cc1 (configuration not stated)	1.2
O=C(Nc1c2c(nc3c1CCC3)CCCC2)c1ccccn1	0.14*
O=C(CC1Sc2ccc(C(F)(F)F)cc2NC1=O)Nc1ccc(N2CCCCC2)cc1 (configuration not stated)	0.97
COc1ccc(Cl)cc1S(=O)(=O)NCCc1c(C)[nH]c2ccc(F)cc12	0.92
COc1ccc(N2CCN(c3oc(COc4ccc(F)cc4)nc3C#N)CC2)cc1	0.55
O=C(Cn1ncc2c1-c1ccccc1OC2)Nc1ccccc1Cl	1.2
CCC(C)N(CCNC(=O)CC1Oc2ccccc2NC1=O)C1CCCCC1 (configuration not stated)	1.1
COc1ccc(CNC(=O)CN(C)S(=O)(=O)c2ccc3c(c2)n(C)c(=O)c(=O)n3C)cc1	1
CC(=O)Nc1ccc(Nc2nc(-c3ccccc3)cs2)cc1	0.86
COc1ccc(N2CCN(CC(O)COc3c(C)cc(C)cc3C)CC2)cc1 (configuration not stated)	1.2
CCOC(=O)c1c(C2COc3ccccc3O2)csc1NC(=O)c1ccc(Cl)cc1 (configuration not stated)	1.1
CCC(=O)Nc1nc(C)c(-c2csc(Nc3cc(OC)ccc3OC)n2)s1	0.5*
CCCn1cc(C2CC(=O)N(c3ccccc3C)C2=O)c2ccccc21 (configuration not stated)	0.46*
Cc1cc(NC(=O)CSc2nnc(CNC(=O)COc3ccc(Cl)cc3)o2)no1	0.21*
O=C1CC(c2cc3c(cc2Br)OCO3)c2cc3c(cc2N1)OCO3 (configuration not stated)	1.2
O=C(Nc1nc2c(s1)CCc1ccccc1-2)c1ccc(Oc2ccccc2)cc1	1
Cc1cccc(C(=O)Nc2c(C(=O)Nc3ccc(F)cc3)oc3ccccc23)c1	1.1
Cc1cccc(-c2nc(CN3CCCC(C(=O)NC4CCCc5ccccc54)C3)c(C)o2)c1 (configuration not stated)	0.92
COc1cc(S(=O)(=O)NCCc2c(C)[nH]c3ccc(F)cc23)c(C)cc1C	0.91
COc1ccccc1-n1cnc2cc(Nc3nnc(C)c4ccccc34)ccc21	1
Cc1cccc2nc(-c3ccccn3)c(Nc3ccc4c(c3)OCCO4)n12	0*
CCOC(=O)N1CCN(C(=O)C2CCN(C(=O)c3cc4sccc4n3CC)CC2)CC1	0.92

From PubChem BioAssay
